The whole screen tested about 94,000 compounds, of which about 6,200 (6.6%) were called active. Not shown: some 31% with an inconclusive outcome. This excerpt belongs to a sample that is enriched for actives. A number with no mark means an inactive call. Calls come from the whole dose curve; as a rule, active = well fitted inhibition curve with a large enough effect; inconclusive = small, poorly fitted or top-dose-only effect; inactive = flat fitted curve, though single readings scatter.
Assay: Cytotoxic Profiling in HEK 293 Cell Line of Diverse Libraries Using Quantitative High-Throughput Screening; note: nearly all actives have a fitted effect of over 60% in size
Details: HEK 293 viability, ATP luminescence (CellTiter-Glo), 48-72 h; series mostly up to 115 µM; activity change, negative = cytotoxicity: at the top concentration
Source text: Cell-based phenotypic screening is a commonly used approach to discover biological pathways, novel drug targets, chemical probes and high-quality hit-to-lead molecules. Many hits identified from high-throughput screening campaign are ruled out through a series of follow-up potency, selectivity/specificity, and cytotoxicity assays. Prioritization of molecules with little or no cytotoxicity for a more in-depth downstream evaluation influence the future direction of projects, so cytotoxicity profiling of the screening libraries at early stage is essential for increasing the likelihood of candidate success. In this study, we analyzed results from a cell-based cytotoxicity screening campaign, comprising nearly 10,000 compounds in NCATS annotated libraries, and over 100,000 compounds in a diversity library, evaluated in four normal cell lines (HEK 293, NIH 3T3, CRL-7250 and HaCat) and a cancer cell line (KB 3-1, a HeLa subline) with overall screening outcomes, hit rates, pan-activity and selectivity. For the annotated library, we also examined the primary targets and mechanistic pathways regularly associated with cell death. To our knowledge, this is the first study to use high-throughput screening to profile large libraries for cytotoxicity assessment in both normal and cancer cell lines. In summary, the results generated here constitutes a valuable resource for the scientific community and provides insight on identifying cytotoxic compounds with particular mechanisms of action, and prioritizing compounds with suitable cytotoxicity profile for further evaluation.
HEK 293 cells were seeded into white 1536-well plates using a Multidrop Combi peristaltic dispenser (ThermoFisher, Waltham, MA) at a density of 250 cells/well in 5 uL of medium respectively. A pintool (Kalypsys) was used to transfer 23 nL of compound solution to the 1536-well assay plates. After 48 or 72 hr incubation at 37 degree Celsius, 5% CO2 and 95% humidity, 2.5 uL of CellTiter-Glo (Promega) was dispensed into each well using a dispenser (Aspect Automation, St. Paul, MN) with solenoid valves (Lee Valves, Westbrook CT). Plates were left at room temperature for 10 min before imaging the ATP-coupled luminescence using a ViewLux microplate imager (PerkinElmer, Waltham, MA).
% is set by controls: 0 for no effect and ±100 for the full control effect; potency is the fitted concentration of half-maximal effect.

Row | Structure (SMILES) | outcome | activity change, negative = cytotoxicity | Potency
1 | CCCS(=O)(=O)N1C[C@@H]2C[C@H](C1)c1ccc(-c3ccccc3C)c(=O)n1C2 | inactive [at 172 µM] |  | 
2 | COc1cc2c(cc1Oc1cccc(N(C)C)c1)NC(=O)C21CCN(Cc2ccccn2)CC1 |  |  | 44.7 µM (active)
3 | CCC(CC)c1cc([C@H]2CN3CC[C@H]2C[C@@H]3CNS(=O)(=O)Cc2ccccc2)nc(-c2ccncc2)n1 |  |  | 31.6 µM (active)
4 | Cc1ccc(S(=O)(=O)NC[C@H]2C[C@@H]3CCN2C[C@@H]3CN2CCSCC2)cc1 |  | 0.97% [at 172 µM] | 
5 | Cc1ccc2c(n1)N(C)[C@H](CO)CCN(C1CCCC1)C2 |  | -1.63% [at 230 µM] | 
6 | COc1cc2c(cc1OCc1ccncc1)NC(=O)C21CCN(c2ncccn2)CC1 |  |  | 100 µM (active)
7 | Cc1ncc2c(n1)C[C@@H]1CC[C@H]2N1S(=O)(=O)c1ccc(F)cc1 |  | -9.05% | 
8 | FC(F)(F)CN1C2CCC1CN(c1ccc(C(F)(F)F)nc1)C2 |  | -14.1% | 
9 | COc1ccc([C@@H]2CN(C(=O)c3c(C)noc3C)[C@@H]3C4CCN(CC4)[C@@H]32)cc1 |  | -7.87% | 
10 | COc1cc2c(cc1OCc1ccccc1)NC(=O)C21CCN(C(=O)C(C)C)CC1 |  |  | 89.1 µM (active)
11 | Cc1ccc([C@@H]2CN(C(=O)c3ccco3)[C@@H]3C4CCN(CC4)[C@@H]32)cc1 |  | -13.1% | 
12 | Cc1cccc(CC(=O)N2[C@H]3CC[C@@H]2c2cnc(C)nc2C3)c1 | inactive |  | 
13 | Cc1nc(C)c(C(=O)N2[C@H]3CC[C@@H]2c2cnc(-c4ccccc4)nc2C3)s1 |  |  | 39.8 µM (active)
14 | COC(=O)c1ccc(NC(=O)N2[C@H]3CC[C@@H]2c2cnc(-c4ccc(F)cc4)nc2C3)cc1 |  |  | 44.7 µM (active)
15 | O=C(c1cocn1)N1C[C@H](c2cccc(F)c2F)[C@@H]2[C@H]1C1CCN2CC1 | inactive |  | 
16 | CC1=NOC2(CCN(Cc3cncs3)C2)C1 (centres undefined) | inactive [at 172 µM] |  | 
17 | CCS(=O)(=O)N1[C@H]2CC[C@@H]1c1cnc(C)nc1C2 | inactive |  | 
18 | CCCCc1cn(C[C@H]2CC3CCN2C[C@@H]3C(=O)NCc2ccccc2)nn1 (some centres undefined) |  | -1.65% [at 172 µM] | 
19 | O=C(Cc1cccc(F)c1)N1[C@H]2CC[C@@H]1c1cnc(-c3ccccc3)nc1C2 |  | -17.9% | 
20 | COc1cc2c(cc1Oc1ccccc1)NC(=O)C21CCN(c2ccnc(C)n2)CC1 |  |  | 63.1 µM (active)
21 | CCCS(=O)(=O)NC[C@H]1C[C@@H]2CCN1C[C@@H]2c1cc(C2CCCC2)nn1C |  | -26.7% [at 172 µM] | 
22 | C=CCOc1c(Cl)cc(CNC(C)Cn2cccn2)cc1OC (centres undefined) |  | -12.6% | 
23 | COc1cccc([C@H]2CN(c3cc(C)nc(N)n3)[C@@H]3C4CCN(CC4)[C@H]23)c1 |  | -20.8% | 
24 | CCC(CC)c1cc([C@H]2CN3CC[C@H]2C[C@@H]3CNC(=O)NCc2ccccc2)nc(-c2ccncc2)n1 |  |  | 28.2 µM (active)
25 | O=C(c1ccc2c(c1)CCO2)N1C[C@@H](c2ccc(F)cc2)[C@@H]2[C@H]1C1CCN2CC1 | inactive |  | 
26 | O=[S+]1([O-])NC2(CCN(CC3CCOCC3)C2)COc2ccncc21 (centres undefined) | inactive |  | 
27 | O=C(NC1CCCCC1)N1C[C@@H]2C[C@H](C1)c1c(-c3ccccc3F)ccc(=O)n1C2 |  | -25.2% [at 172 µM] | 

Row | Structure (SMILES) | outcome | activity change, negative = cytotoxicity | Potency
28 | COc1cc2c(cc1OC1CCCC1)NC(=O)C21CCN(c2nccs2)CC1 |  |  | 89.1 µM (active)
29 | FC(F)(F)CN1C2CCC1CN(c1ccc(Cl)nn1)C2 | inactive |  | 
30 | C#C[C@H]1CN2CC[C@H]1C[C@@H]2CNC(=O)C1CC1 |  | -2.38% [at 230 µM] | 
31 | CC(C)N1CC2CCC(C1)N2C(=O)N1CCCC1 |  | 4.58% [at 172 µM] | 
32 | CC(=O)N1CC2(CCN(Cc3cccnc3)C2)Cc2ccccc21 (centres undefined) |  | -16.8% | 
33 | CCCNC(=O)OC[C@H]1C[C@@H]2CCN1C[C@@H]2c1cc(-c2ccc(OC)c(OC)c2)nn1C |  | -12.2% | 
34 | O=C(O)COCC(=O)N1C[C@@H]2C[C@H](C1)c1c(-c3ccc4ccccc4c3)ccc(=O)n1C2 |  | -2.71% [at 172 µM] | 
35 | C#C[C@H]1CN2CC[C@H]1C[C@@H]2COC(=O)Nc1cc(OC)cc(OC)c1 |  |  | 100 µM (active)
36 | CC(C)N1CCN(C(=O)Cc2cccn2-c2ccc(F)cc2)CC1 |  | -18.2% | 
37 | COc1cc2c(cc1-c1ccncc1)NC(=O)C21CCN(C(C)=O)CC1 |  | -19.9% [at 172 µM] | 
38 | Cn1cnc(S(=O)(=O)N2[C@H]3CC[C@@H]2c2cnc(-c4ccc(F)cc4)nc2C3)c1 |  | -5.79% | 
39 | CC(C)C(=O)N1CCC2(CC1)NCc1ccccc1-n1ccnc12 |  | -12.3% | 
40 | COc1cc2c(cc1OCc1ccncc1)NC(=O)C21CCN(c2ncc(F)cn2)CC1 |  |  | 50.1 µM (active)
41 | O=C1CC2CCN(Cc3cccnc3)CC2CCN1 (centres undefined) | inactive [at 172 µM] |  | 
42 | O=[N+]([O-])c1ccc(N2CC3CCC(C2)N3CC(F)(F)F)nc1 | inactive |  | 
43 | Cc1ccc(S(=O)(=O)NC[C@H]2C[C@@H]3CCN2C[C@@H]3CN2CCN(c3ncccn3)CC2)cc1 |  | -6.41% | 
44 | Cc1ncc2c(n1)C[C@@H]1CC[C@H]2N1C(=O)c1ccccn1 |  | -3.35% | 
45 | CNC(C)c1ccc(Cl)cc1 (centres undefined) |  | -18.1% [at 230 µM] | 
46 | COc1ccc(-c2cn(C[C@H]3C[C@@H]4CCN3C[C@@H]4C(=O)NCc3ccccc3)nn2)cc1 |  | -21% [at 172 µM] | 
47 | CCOc1ccc(C(=O)N2CCC3(CC2)c2nccn2-c2ccccc2CN3C)cc1 |  | -21.5% | 
48 | O=C(Cc1ccccc1)N1[C@H]2CC[C@@H]1c1cnc(-c3ccc(F)cc3)nc1C2 |  |  | 28.2 µM (active)
49 | O=C1NC2(Cc3ccccc31)CN(CC1CC1)C2 | inactive [at 230 µM] |  | 
50 | O=C1NC2(Cc3ccccc31)CN(Cc1ccncc1)C2 | inactive [at 172 µM] |  | 
51 | O=[S+]1([O-])NCC2(CCN(Cc3cccnc3)C2)Oc2ncccc21 (centres undefined) | inactive |  | 
52 | Cc1ccccc1OCC(=O)N1CCN(Cc2ccc(=O)n(C)c2)CC1 |  | -19.9% | 
53 | Cc1noc(C)c1C(=O)N1C2CCC1CN(Cc1cccnc1)C2 |  | -29.8% | 
54 | O=C(c1ccncc1)N1C[C@@H]2C[C@H](C1)c1ccc(C3CCCCC3)c(=O)n1C2 |  | -2.59% [at 172 µM] | 

Reference: PubChem BioAssay AID1345083 (National Center for Advancing Translational Sciences (NCATS), 2018)
